# “And” between values parts separate entries of the source, which are not always exact repeats. Equal entries are not always repeated. A structure can be active in one record and inactive in another. The source made the active and inactive calls. Rule for the calls: active = hit-call score of the fitted dose curve at least 0.9, where 1 is the maximum; inactive = score below 0.9.
# How the values were obtained:
# [1] = APR_HepG2_CellLoss_72hr: Apredica 72-hour HepG2 Assay for Cell Loss (AID 2282915); settings: high-content imaging
# Outline: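 HepG2 cells exposed 72 h to compound at 0.39–200 uM (10 concentrations, duplicate) in 0.5% DMSO. Fixed with 3.7% formaldehyde and Hoechst 33342-stained. Imaged at 20x; nuclear count gives cell number, fitted bidirectionally versus DMSO.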
# [2] = APR_HepG2_P-H2AX_72hr: Apredica 72-hour HepG2 Assay for H2AX Phosphorylation (AID 2282916); settings: imaging, actives raise or lower the signal;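 note: phospho-histone H2A.x immunostain intensity per cell marking DNA damage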
# Outline: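 Phospho-histone H2A.x immunofluorescence, multiplexed with Hoechst and c-Jun, quantified by high-content imaging. Compounds applied to HepG2 for 72 h across ten concentrations (0.39–200 uM, 0.5% DMSO), in duplicate; DMSO baseline.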
# [3] = APR_HepG2_MitoMembPot_72hr: Apredica 72-hour HepG2 Assay for Mitochondrial Membrane Potential (AID 2282917); settings: imaging, actives raise or lower the signal
# Outline: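 HepG2 cells dosed 72 hr with compound at 0.39–200 uM in duplicate, 0.5% v/v DMSO final. Mitochondria stained with 250 nM MitoTracker Red CMXRos for 30 min before formaldehyde fixation, imaged by high-content fluorescence; bidirectional fit versus DMSO.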
# [4] = APR_HepG2_MitoticArrest_72hr: Apredica 72-hour HepG2 Assay for Mitotic Arrest (AID 2282918); settings: high-content imaging, actives raise or lower the signal
# Outline: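 HepG2 cells were exposed for 72 hr to compound at 0.39–200 uM (10 concentrations, duplicate) in 0.5% v/v DMSO, fixed in 3.7% formaldehyde, immunostained for phospho-histone H3 with Hoechst 33342 and imaged by high-content fluorescence; bidirectional fits versus DMSO.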
# [5] = APR_HepG2_MicrotubuleCSK_72hr: Apredica 72-hour HepG2 Assay for Microtubule CSK Stabilty (AID 2282919); settings: HepG2 microtubule cytoskeleton, high-content imaging, actives raise or lower the signal
# Outline: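 HepG2, 72 hr cmpd exposure, 0.39–200 uM (10 pts, duplicate), 0.5% DMSO. 3.7% formaldehyde fix, 0.5% Triton perm, anti-alpha-tubulin/Cy5 plus Hoechst. HCS fluorescence intensity; bidirectional fit vs DMSO baseline; taxol as positive control.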
# [6] = APR_HepG2_P-H2AX_24hr: Apredica 24-hour HepG2 Assay for H2AX Phosphorylation (AID 2282920); settings: high-content imaging, actives raise or lower the signal
# Outline: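 HepG2 human liver cells were exposed for 24 hr to compounds at 0.39–200 uM in duplicate, with 0.5% v/v DMSO final. Fixed cells were immunostained for phospho-histone H2A.x plus Hoechst 33342, imaged by HCS fluorescence, and fitted bidirectionally against DMSO.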
# [7] = APR_HepG2_StressKinase_72hr: Apredica 72-hour HepG2 Assay for Stress Kinase (AID 2282921); settings: HepG2 stress kinase (phospho-c-Jun) imaging, actives raise or lower the signal
# Outline: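 Stress kinase signal is phospho-c-Jun immunofluorescence (1:500 primary, Cy3 secondary) in fixed, permeabilized human HepG2 cells imaged at 20x. Exposure lasted 72 hr over ten concentrations from 0.39 to 200 uM, 0.5% DMSO, in duplicate. Bidirectional fit versus DMSO.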
# [8] = APR_HepG2_StressKinase_24hr: Apredica 24-hour HepG2 Assay for Stress Kinase (AID 2282922); settings: HepG2 stress kinase (phospho-c-Jun) imaging, actives raise or lower the signal
# Outline: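 Read-out: phospho-c-Jun immunofluorescence (Cy3 secondary) quantified by high-content imaging at 20x, nuclei defined by Hoechst 33342. Human HepG2 liver cells dosed 24 hr, 0.39–200 uM, DMSO 0.5% v/v; gain or loss of signal fitted relative to DMSO.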
# [9] = APR_HepG2_p53Act_72hr: Apredica 72-hour HepG2 Assay for p53 Activation (AID 2282923); settings: high-content imaging, actives raise or lower the signal;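 note: average cellular p53 protein immunofluorescence intensity in HepG2 cells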
# Outline: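 After 72 h with compound (ten points, 0.39 to 200 uM, final DMSO 0.5% v/v), fixed HepG2 cells were labelled with sheep anti-p53 and Hoechst 33342 and imaged; gain or loss versus DMSO scored.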
# [10] = APR_HepG2_MitoMass_72hr: Apredica 72-hour HepG2 Assay for Mitochondrial Mass (AID 2282924); settings: high-content imaging, actives raise or lower the signal;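 note: MitoTracker Red CMXRos stain intensity per cell imaged as mitochondrial mass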
# Outline: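 Read-out: MitoTracker Red fluorescence intensity from automated imaging (20x, six fields per well) in human HepG2 liver cells. Dosing ran 72 hr, 0.39–200 uM, 0.5% DMSO; bidirectional curve fitting versus DMSO baseline.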
# [11] = APR_HepG2_NuclearSize_72hr: Apredica 72-hour HepG2 Assay for Nuclear Size (AID 2282925); settings: high-content imaging, actives raise or lower the signal
# Outline: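 Read-out: nuclear diameter from Hoechst 33342 images (ArrayScan, 20x, six fields/well), via cell-cycle image analysis. HepG2 were dosed 0.39–200 uM for 72 hr in 0.5% DMSO. Bidirectional fit relative to DMSO.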
# [12] = ATG_CRE_CIS: Attagene CIS-FACTORIAL HepG2 Assay for human cAMP Responsive Element (CRE) binding protein 3 (AID 2282926); settings: HepG2 CRE cis-reporter, Attagene multiplexed mRNA; actives raise or lower the signal
# Outline: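 Capillary electrophoresis of 6-FAM-labelled, HpaI-digested PCR products quantified reporter transcripts. These came from HepG2 transiently transfected with cis-element reporters and exposed to test chemicals for 24 hours, with DMSO defining baseline activity.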
# [13] = biological target: CCAAT/enhancer-binding protein beta (Homo sapiens) (UniProt P17676); assay: ATG_C_EBP_CIS: Attagene CIS-FACTORIAL HepG2 Assay for human CCAAT/Enhancer Binding Protein (C/EBP) beta (AID 2282927); settings: HepG2 Attagene cis-factorial transcription factor reporter; actives raise or lower the signal
# Chain of CCAAT/enhancer-binding protein beta (Homo sapiens) (P17676 whole entry, looked up): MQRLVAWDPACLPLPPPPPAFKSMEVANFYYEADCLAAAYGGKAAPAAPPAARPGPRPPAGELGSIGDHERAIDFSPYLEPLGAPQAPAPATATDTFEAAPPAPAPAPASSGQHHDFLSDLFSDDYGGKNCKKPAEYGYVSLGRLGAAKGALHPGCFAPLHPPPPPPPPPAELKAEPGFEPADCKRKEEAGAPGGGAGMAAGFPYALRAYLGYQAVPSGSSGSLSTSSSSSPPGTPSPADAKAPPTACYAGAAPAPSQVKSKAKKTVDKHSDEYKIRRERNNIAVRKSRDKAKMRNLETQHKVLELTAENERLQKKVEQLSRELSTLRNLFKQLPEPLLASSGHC
# Outline: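 HepG2 transiently transfected with multiplexed reporter units under cis-regulatory promoters reporting endogenous C/EBPb activity. After 24 h exposure, reporter mRNA assayed by RT-PCR, fluorescent labelling, HpaI digestion and capillary electrophoresis; bidirectional fitting versus DMSO.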
# [14] = ATG_DR4_LXR_CIS: Attagene CIS-FACTORIAL HepG2 Assay for human Liver X Receptor (LXR), DR4 submotif (AID 2282929); settings: HepG2 Attagene DR4 cis-reporter, mRNA transcription; actives raise or lower the signal
# Outline: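 HepG2 cells transiently transfected with cis-promoter-driven multiplexed reporter units (DR4 element) were dosed for 24 h. Reporter mRNA was quantified by RT-PCR, fluorescent primer extension, HpaI digestion and capillary electrophoresis; bidirectional fitting versus DMSO baseline.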
# [15] = biological target: Aryl hydrocarbon receptor (Homo sapiens) (UniProt P35869); assay: ATG_Ahr_CIS: Attagene CIS-FACTORIAL HepG2 Assay for human Aryl Hydrocarbon Receptor (Ahr) (AID 2282930); settings: HepG2 AhR cis-factorial reporter transcription; actives raise or lower the signal
# Chain of Aryl hydrocarbon receptor (Homo sapiens) (P35869 whole entry, looked up): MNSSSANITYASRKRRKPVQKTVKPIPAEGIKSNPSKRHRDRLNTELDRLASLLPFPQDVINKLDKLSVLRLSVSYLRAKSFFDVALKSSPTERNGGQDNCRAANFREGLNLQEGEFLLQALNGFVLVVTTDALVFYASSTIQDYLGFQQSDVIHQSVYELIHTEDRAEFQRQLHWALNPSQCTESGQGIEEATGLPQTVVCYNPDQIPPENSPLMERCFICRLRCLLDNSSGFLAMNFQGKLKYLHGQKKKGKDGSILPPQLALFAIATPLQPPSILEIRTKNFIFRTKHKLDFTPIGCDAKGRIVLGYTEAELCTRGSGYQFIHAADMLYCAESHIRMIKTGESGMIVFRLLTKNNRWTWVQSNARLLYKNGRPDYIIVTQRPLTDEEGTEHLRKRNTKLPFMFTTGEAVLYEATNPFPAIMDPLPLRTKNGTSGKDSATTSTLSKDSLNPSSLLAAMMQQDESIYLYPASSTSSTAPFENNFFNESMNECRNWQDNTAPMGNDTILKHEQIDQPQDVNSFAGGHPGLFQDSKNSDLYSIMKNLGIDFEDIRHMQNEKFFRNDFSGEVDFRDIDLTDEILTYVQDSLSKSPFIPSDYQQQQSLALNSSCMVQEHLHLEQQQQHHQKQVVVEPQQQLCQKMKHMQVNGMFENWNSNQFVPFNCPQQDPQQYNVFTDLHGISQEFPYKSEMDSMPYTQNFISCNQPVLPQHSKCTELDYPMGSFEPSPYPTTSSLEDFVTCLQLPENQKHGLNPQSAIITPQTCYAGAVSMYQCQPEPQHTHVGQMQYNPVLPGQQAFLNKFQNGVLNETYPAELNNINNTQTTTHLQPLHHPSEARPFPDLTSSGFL
# Outline: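 HepG2 cells transiently transfected with cis-element-driven multiplexed reporter units; endogenous AhR activity read as reporter mRNA 24 h after dosing, via RT-PCR, 6-FAM labelling, HpaI digestion and capillary electrophoresis. Bidirectional fit relative to DMSO.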
# [16] = ATG_AP_1_CIS: Attagene CIS-FACTORIAL HepG2 Assay for human Activator Protein 1 (AP-1) (AID 2282931); settings: HepG2 Attagene cis-factorial AP-1 reporter mRNA; actives raise or lower the signal
# Outline: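 HepG2 cells transiently transfected with cis-element-driven multiplex reporter units; 24 h compound exposure. Reporter mRNA quantified by RT-PCR, FAM-labelled fragments resolved by capillary electrophoresis; bidirectional fit versus DMSO baseline.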
# [17] = ATG_AP_2_CIS: Attagene CIS-FACTORIAL HepG2 Assay for human Activator Protein 2 (AP-2) (AID 2282932); settings: HepG2 AP-2 cis-reporter, Attagene transcription factor profiling; actives raise or lower the signal
# Outline: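 Liver-derived HepG2 line, cis-reporter system measuring endogenous factors; 24 h dosing; reporter mRNA detected by fluorescent RT-PCR and capillary electrophoresis.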
# [18] = ATG_BRE_CIS: Attagene CIS-FACTORIAL HepG2 Assay for human Bone Morphogenetic Protein (BMP) Response Element (BRE) (AID 2282933); settings: HepG2 BMP response element reporter, Attagene transcription factor profiling; actives raise or lower the signal
# Outline: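 Endogenous transcription factor activity read in transiently transfected HepG2 cells after 24 h chemical exposure. Bidirectional curve fitting against DMSO; readout is reporter transcript level by RT-PCR with capillary electrophoresis of labelled products.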
# [19] = biological target: Retinoic acid receptor alpha (Homo sapiens) (UniProt P10276); assay: ATG_DR5_RAR_CIS: Attagene CIS-FACTORIAL HepG2 Assay for human Retinoic Acid Receptor Alpha (RARE), DR5 submotif (AID 2282934); settings: HepG2 Attagene cis-factorial RARE DR5 reporter, mRNA; actives raise or lower the signal
# Chain of Retinoic acid receptor alpha (Homo sapiens) (P10276 whole entry, looked up): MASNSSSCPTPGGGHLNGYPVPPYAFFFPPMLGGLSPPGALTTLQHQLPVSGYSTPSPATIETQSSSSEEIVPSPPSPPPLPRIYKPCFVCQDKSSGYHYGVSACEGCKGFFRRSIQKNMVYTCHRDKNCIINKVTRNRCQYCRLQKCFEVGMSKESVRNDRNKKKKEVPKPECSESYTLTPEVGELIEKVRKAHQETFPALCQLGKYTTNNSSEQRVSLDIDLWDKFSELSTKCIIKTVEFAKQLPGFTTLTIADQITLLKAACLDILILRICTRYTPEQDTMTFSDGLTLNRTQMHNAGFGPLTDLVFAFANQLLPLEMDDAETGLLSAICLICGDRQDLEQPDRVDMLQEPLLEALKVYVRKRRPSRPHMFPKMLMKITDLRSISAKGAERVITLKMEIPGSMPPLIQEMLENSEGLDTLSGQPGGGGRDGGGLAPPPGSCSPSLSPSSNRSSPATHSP
# Outline: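 HepG2 cells transiently transfected with multiplexed reporter units; DR5 cis-element drives reporter through endogenous transcription factors. After 24 h dosing, reporter mRNA quantified by RT-PCR, fluorescent labeling, HpaI digestion and capillary electrophoresis; bidirectional fitting versus DMSO.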
# [20] = ATG_CMV_CIS: Attagene CIS-FACTORIAL HepG2 Assay for human CMV (Internal Marker) (AID 2282928); settings: HepG2 CMV promoter reporter, transcription factor profiling; actives raise or lower the signal;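 note: endpoint acts as a background internal control marker rather than a target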
# Outline: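 Readout: fluorescent reporter cDNA fragments separated by capillary electrophoresis after RT-PCR and HpaI cut. Cells: HepG2 carrying transfected cis-promoter reporter constructs, dosed 24 h. Endpoint serves as background internal-marker control, fit bidirectionally versus DMSO.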
smiles,measurement,setting,value
CC/C(=C(\c1ccccc1)c1ccc(OCCN(C)C)cc1)c1ccccc1,AC50,[1],13.3 µM (active) and 17.4 µM (active)
same,AC50,[2],53.9 µM (active) and 59 µM (active)
same,AC50,[3],30.7 µM (active)
same,outcome,[3],inactive
same,AC50,[4],9.78 µM (active) and 3.59 µM (active)
same,outcome,[5],inactive
same,AC50,[6],11.6 µM (active) and 19.7 µM (active)
same,AC50,[7],63.4 µM (active) and 100 µM (active)
same,AC50,[8],32.1 µM (active)
same,outcome,[8],inactive
same,AC50,[9],6.04 µM (active)
same,outcome,[9],inactive
same,AC50,[10],152 µM (active)
same,outcome,[10],inactive
same,AC50,[11],119 µM (active)
same,outcome,[11],inactive
same,outcome,[12],inactive
same,outcome,[13],inactive
same,outcome,[14],inactive
same,outcome,[15],inactive
same,outcome,[16],inactive
same,outcome,[17],inactive
same,outcome,[18],inactive
same,outcome,[19],inactive
C#C[C@]1(O)CC[C@H]2[C@@H]3CCc4cc(O)ccc4[C@H]3CC[C@@]21C,AC50,[1],34.6 µM (active)
same,AC50,[2],70.6 µM (active)
same,outcome,[3],inactive
same,AC50,[4],58.1 µM (active)
same,outcome,[5],inactive
same,AC50,[6],83.4 µM (active)
same,outcome,[7],inactive
same,outcome,[8],inactive
same,AC50,[9],28.5 µM (active)
same,outcome,[10],inactive
same,outcome,[11],inactive
same,AC50,[12],66.9 µM (active) and 26.4 µM (active) and 37 µM (active)
same,outcome,[12],inactive
same,AC50,[13],158 µM (active)
same,outcome,[13],inactive
same,AC50,[14],100 µM (active) and 34 µM (active)
same,outcome,[14],inactive
same,AC50,[15],19.8 µM (active) and 9.23 µM (active)
same,outcome,[15],inactive
same,AC50,[16],47.3 µM (active)
same,outcome,[16],inactive
same,AC50,[17],167 µM (active) and 46.7 µM (active)
same,outcome,[17],inactive
same,AC50,[18],75.6 µM (active) and 48.6 µM (active)
same,outcome,[18],inactive
CC=CC(=O)C1=C(C)C=CCC1(C)C,outcome,[12],inactive
same,outcome,[13],inactive
same,outcome,[20],inactive
same,outcome,[14],inactive
same,outcome,[15],inactive
same,outcome,[16],inactive
same,outcome,[17],inactive
same,outcome,[18],inactive
C1COCO1,outcome,[12],inactive
same,outcome,[13],inactive
same,outcome,[20],inactive
same,outcome,[14],inactive
same,outcome,[15],inactive
same,outcome,[16],inactive
same,outcome,[17],inactive
same,outcome,[18],inactive
C=C/C(C)=C/C/C=C(\C)CCC=C(C)C,outcome,[12],inactive
same,outcome,[13],inactive
same,outcome,[20],inactive
same,outcome,[14],inactive
same,outcome,[15],inactive
same,AC50,[16],125 µM (active)
same,outcome,[17],inactive
same,outcome,[18],inactive
CCCCC(CC)COCCO (stereo unspecified),outcome,[12],inactive
same,outcome,[13],inactive
same,outcome,[20],inactive
same,outcome,[14],inactive
same,AC50,[15],19.8 µM (active)
same,outcome,[16],inactive
same,outcome,[17],inactive
same,outcome,[18],inactive
CCC(=O)OC/C=C(\C)CCC=C(C)C,outcome,[12],inactive
same,outcome,[13],inactive
same,outcome,[20],inactive
same,outcome,[14],inactive
same,outcome,[15],inactive
same,outcome,[16],inactive
same,outcome,[17],inactive
same,outcome,[18],inactive
CC(=O)c1cccnc1,outcome,[12],inactive
same,outcome,[13],inactive
same,outcome,[20],inactive
same,outcome,[14],inactive
same,outcome,[15],inactive
same,outcome,[16],inactive
same,outcome,[17],inactive
same,outcome,[18],inactive
O=C1CCC(=O)N1,outcome,[12],inactive
same,outcome,[13],inactive
same,outcome,[20],inactive
same,outcome,[14],inactive
same,outcome,[15],inactive
same,outcome,[16],inactive
same,outcome,[17],inactive
same,outcome,[18],inactive
NC(=O)c1cccnc1,outcome,[12],inactive
same,outcome,[13],inactive
same,outcome,[20],inactive
same,outcome,[14],inactive
same,AC50,[15],29 µM (active)
same,outcome,[16],inactive
same,outcome,[17],inactive
same,outcome,[18],inactive
Brc1cc(Br)cc(Br)c1,outcome,[12],inactive
same,outcome,[13],inactive
same,outcome,[20],inactive
same,outcome,[14],inactive
same,outcome,[15],inactive
same,outcome,[16],inactive
same,outcome,[17],inactive
same,outcome,[18],inactive
